Measured values: PubChem BioAssay AID504810 (National Center for Advancing Translational Sciences (NCATS), 2011)
About 670 (0.2%) of roughly 330,000 compounds were called active. The entries come from a sample that favours actives as a whole. A number with no mark means an inactive call.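 Rule for the calls: active = activity change below a set negative limit, meaning inhibition stronger than a set level (cut at about -70% in these data); inconclusive = activity change between two set negative limits; inactive = the rest.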
% is set by controls: 0 for no effect and ±100 for the full control effect.

What follows are molecules tested against Thyrotropin receptor (Homo sapiens) (UniProt P16473) (assay: Antagonists of the Thyroid Stimulating Hormone Receptor: HTS campaign). Details: TSHR-expressing cells, TSH-stimulated cAMP HTRF, 2 h; at 11.5 µM; hits give low values.
Chain of Thyrotropin receptor (Homo sapiens) (P16473 whole entry, looked up): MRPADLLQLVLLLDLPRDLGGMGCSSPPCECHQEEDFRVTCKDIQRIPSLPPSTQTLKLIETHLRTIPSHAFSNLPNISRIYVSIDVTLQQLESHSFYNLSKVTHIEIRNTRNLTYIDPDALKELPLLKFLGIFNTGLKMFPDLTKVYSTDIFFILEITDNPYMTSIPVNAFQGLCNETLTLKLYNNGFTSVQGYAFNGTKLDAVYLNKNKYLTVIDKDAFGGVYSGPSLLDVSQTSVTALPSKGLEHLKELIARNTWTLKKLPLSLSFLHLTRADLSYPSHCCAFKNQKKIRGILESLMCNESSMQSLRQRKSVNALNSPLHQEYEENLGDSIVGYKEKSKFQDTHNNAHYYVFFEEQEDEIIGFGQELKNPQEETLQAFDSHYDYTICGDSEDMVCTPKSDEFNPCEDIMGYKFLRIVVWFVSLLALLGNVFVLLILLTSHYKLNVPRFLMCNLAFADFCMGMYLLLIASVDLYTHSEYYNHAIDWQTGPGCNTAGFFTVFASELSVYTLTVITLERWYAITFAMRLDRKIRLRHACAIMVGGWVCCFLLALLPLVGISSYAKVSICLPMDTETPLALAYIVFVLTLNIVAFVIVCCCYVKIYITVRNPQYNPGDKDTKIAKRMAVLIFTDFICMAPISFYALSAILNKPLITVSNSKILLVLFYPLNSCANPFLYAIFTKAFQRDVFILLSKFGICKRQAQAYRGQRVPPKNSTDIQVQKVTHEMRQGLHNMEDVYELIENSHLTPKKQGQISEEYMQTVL
From the text: The thyroid-stimulating hormone receptor (TSHR) is a member of the 7 trans-membrane-spanning receptor (7TMR) family of cell surface receptors. TSHR-mediated hyperthyroidism is important in thyroid pathology. The development of small molecule antagonists of TSHR may lead to therapeutic approaches for TSHR-mediated hyperthyroidism caused by constitutively activating mutations or stimulating auto-antibodies associated with Graves' disease. Graves' disease is the leading cause of hyperthyroidism and is caused by autoantibodies that stimulate TSHR (TsAbs) causing thyroid growth and unregulated overproduction of thyroid hormones and existing treatments have liabilities (agranulocytosis). In addition, TSHRs are known to be expressed in multiple extrathyroidal tissues including bone, brain, kidney, testis, fat and cells of the immune system but the role of the TSHR in these tissues is not clear. Therefore, TSHR antagonists/inverse agonists could be used as probes of extrathyroidal TSHR function. Finally, TSHR inverse agonists, which are a subclass of antagonists that inhibit agonist-independent (or basal or constitutive) TSHR signaling, could be used to inhibit TSH-independent signaling in patients with recurrent or metastatic thyroid cancer who are receiving thyroid hormone to suppress TSH. In collaboration between scientist from the NCGC and the NIDDK, a miniaturized HTRF high-throughput screen was developed. It's a cell based assay, where an anti cAMP antibody contains a fluorescent cryptate tag (excitation 337 nm; emission 620 nm) and the acceptor is cAMP-d2 (excitation 620 nm; emission 665 nm). When antibody and cAMP-d2 interact and are excited by a 337 nm light, a FRET occurs resulting in emission at 665 nm. The assay is competition between cAMP-d2 and cAMP (from the cell lysate). The homogeneous protocol allows for one step dispense after stimulation that is automation friendly. NIH Chemical Genomics Center [NCGC] NIH Molecular Libraries Probe Centers Network [MLPCN] MLPCN Grant: MH090855-01 Assay Submitter (PI): Marvin Gerhengorn
1. 3ul of 200 TSHR freshly harvested cells/well are dispensed into a 1536 TC-treated white solid bottom plate. 2. Through pintool addition, 23nl of compounds and control in 100% DMSO are added to the plate. 3. Then 1ul of EC80 TSH (4nM final) is added to the plate. 4. Assay is incubated at 37 deg C for 2 hours. 5. 2ul of cAMP antibody diluted 1:20 in lysis buffer is added. 6. Immediately following, 2ul of d2 diluted 1:20 in HBSS is added seperately. 7. The assay is incubated for 30 minutes at ambient room temperature. 8. The result is obtained by using a ViewLux read-out with HTRF settings.
CC(=O)NBr showed an activity change, negative = inhibition of -6.86%. With CC(=O)c1c(O)c(C)c(O)c(Cc2c(O)c3c(c(C(=O)/C=C/c4ccccc4)c2O)OC(C)(C)C=C3)c1O the activity change, negative = inhibition was -26.9%. Molecule COC(=O)C1=C(c2ccc(F)cc2OCc2ccccc2)C[C@@H]2CC[C@H]1N2C(=O)NCc1ccc(Cl)cc1 has an activity change, negative = inhibition of -10%. Molecule C[C@]12CCC3C(CC[C@H]4C[C@@H](O)CC[C@]34C)C1C[C@@H](O)[C@H]2O (stereo not given in full) has an activity change, negative = inhibition of 2.4%. COC(=O)C1=C(c2cccc(OCc3ccccc3)c2)C[C@@H]2CC[C@H]1N2C(=O)NCc1ccc(Br)cc1 was tested, and the activity change, negative = inhibition was -5.89%. COC(=O)C1=C(c2ccc(-c3ccccc3)c(F)c2)C[C@@H]2CC[C@H]1N2C(=O)NCc1ccc(F)cc1 was tested, and the activity change, negative = inhibition was -85% (active). Work on CCOC(=O)c1ncn2c1[C@@H]1CCCN1C(=O)c1cc(OC)ccc1-2 yielded an activity change, negative = inhibition of -12.5%. With C[C@]12CC[C@H](O)C[C@H]1CC[C@@H]1C2CC[C@]2(C)[C@@H](C3=CC(=O)OC3)[C@@H](O)C[C@]12O (stereo not given in full) the activity change, negative = inhibition was -81.8% (active). For C[C@]12CCC3C(CC[C@H]4C[C@@H](O)CC[C@]34C)C1CC[C@@H]2O (stereo not given in full), the activity change, negative = inhibition was 3.15%. In the case of c1ccc2c(c1)[I+]c1ccccc1-2, the activity change, negative = inhibition is reported as -36.8%.
